Bead autofluor: compound fluorescence in toxin protease inhibitor counterscreen | compound autofluorescence counterscreen, microsphere flow cytometry; active compounds read high | fluorescence intensity (concentration not given with the values) | 360,000 tested, 3.1% active; in the data active means fluorescence intensity above about 16000; inconclusive means no clear call, values can overlap the other calls
Anthrax LF prot: Bacillus anthracis LF protease inhibitors, primary screen, biochemical, multiplex microsphere, MLPCN library | 360,000 tested, 0.12% active | inhibition, % at 10 µM | multiplex microsphere protease cleavage assay | Lethal factor (Bacillus anthracis), P15917 | AID 588501, 2011; further: plate controls were buffer without enzyme for full effect and enzyme alone for no effect
BoNT A protease: BoNT/A light chain protease inhibitors, primary screen, biochemical, flow cytometry, MLPCN library | Botulinum neurotoxin type A light chain protease (Clostridium botulinum A str. ATCC 3502) | inhibition, % at 10 µM | 360,000 tested, 0.17% active | multiplex microsphere protease substrate cleavage; further: plate controls were buffer without enzyme for full effect and enzyme alone for no effect
BJeLR viability: MLPCN primary cell-based screen for lethality selective to Ras in HRASV12 cells; BJeLR (HRASV12) viability, CellTiter-Glo ATP luminescence, 48 h; inhibition, % (no concentration beside the values); 300,000 tested, 0.17% active; AID 1554, 2009; in the data active means inhibition above about 50%; inconclusive means no clear call, values can overlap the other calls
BoNT F protease: BoNT/F light chain protease inhibitors, primary screen, biochemical, flow cytometry, MLPCN library; Multiplex microsphere protease cleavage assay; inhibition, % at 10 µM; 360,000 tested, 0.22% active; AID 588497, 2011; in the data active means inhibition above about 35%, passing the limit was not always enough; inconclusive means no clear call, values can overlap the other calls; further: plate controls were buffer without enzyme for full effect and enzyme alone for no effect
3CLpro inhibitor: SARS-CoV 3CLpro protease inhibitors, primary screen, biochemical, quenched FRET | inhibition, % at 6 µM | AID 1706, 2009 | recombinant SARS-CoV 3CLpro, quenched FRET peptide cleavage | Replicase polyprotein 1ab (Severe acute respiratory syndrome coronavirus), P0C6X7 | 290,000 tested, 0.14% active; in the data active means inhibition above about 12%
* = called active by the depositor; ? = inconclusive; / = no result given. Compounds with a hit are over-represented: about 3.6% of the library has one in this group of screens. Unless noted, no stated cut-off is given here; in the data, active means inhibition above about 30%; inconclusive means no clear call, values can overlap the other calls; inactive means below that.

SMILES	Bead autofluor	Anthrax LF prot	BoNT A protease	BJeLR viability	BoNT F protease	3CLpro inhibitor
CCOC(=O)c1nn(-c2ccccc2)c(=O)cc1SC(C)CC (stereo unspecified)	23432*	0	-2	4	-3	-1
COc1ccc(-c2nnc(SCC(N)=O)n2N)cc1	10349	4	2	9	5	0
O=C(COC(=O)c1ccccc1Br)NCCc1ccc(F)cc1	2876	-2	4	-3	43*	-4
CC1(C)CC2(CCO1)C(Nc1ccccc1)=NC(=S)N2CC(N)=O (stereo unspecified)	4236	2	0	15	-6	0
CC1=C(C(N)=O)C(c2ccc(Cl)cc2Cl)n2ncnc2N1 (stereo unspecified)	21777*	-1	0	-3	-2	-8
C#CCNc1c(C)c(C)nc2ncnn12	24659*	-1	-4	-3	-6	3
C#CCN(C[C@@H](CC(C)C)NC(=O)OC(C)(C)C)S(=O)(=O)c1ccc(Br)cc1F	3617	-5	0	/	-1	/
Cc1ccc(C(=O)O/N=C2\CC3CCC2(C)C3(C)C)cc1 (stereo unspecified)	21254*	-3	?	-7	1	-6
COc1ccccc1C(=O)N/C(=C\c1cn(S(=O)(=O)N(C)C)c2ccccc12)C(=O)N1CCN(C)CC1	3917	0	0	/	2	/
[O-]/C(=C(\C(=S)NCc1ccccc1)[n+]1ccccc1)c1ccc(Cl)cc1	4807	2	17	0	-18	1
O=C1CC(=O)C(n2cncn2)C(c2c(F)cccc2Cl)C1 (stereo unspecified)	22544*	-1	2	0	4	1
Cc1nc(C)c(-c2nnc(-c3ccc(C(C)(C)C)cc3)o2)cc1C(=O)NN	2585	-3	0	-17	-4	2
COc1ccc(OC)c(CCNC(=O)CCn2nc(C)c3c(C)n(-c4ccccc4)nc3c2=O)c1	6076	0	0	-3	-9	3
CCOc1ccc2[nH]c(=O)c(C(c3nnnn3C3CCCCC3)N3CCN(C)CC3)cc2c1 (stereo unspecified)	8586	6	1	/	3	1
COc1cc(CNc2ncnc3c2ncn3[C@H]2CN(Cc3ccc4c(c3)OCO4)C[C@@H](CO)O2)cc(OC)c1OC	3833	0	0	/	7	/
COc1cc(-n2cnnn2)ccc1S(=O)(=O)N1CCOCC1	22844*	1	?	-2	-2	5
O=C(N1CCN(c2ccccc2)CC1)C(F)(F)C(F)F	20656*	-12	8	-1	10	-1
COc1ccc2ccccc2c1C1CC(=O)N2CN(C)CSC2=C1C#N (stereo unspecified)	20088*	1	?	3	-1	2
COc1ccc(CN2CCC(CO)(Cc3ccccc3C(F)(F)F)CC2)c(F)c1	4407	-13	-1	-8	-4	1
COc1ccc(-c2csc(NC(=O)c3ccc(S(=O)(=O)N4CCc5ccccc5C4)cc3)n2)cc1	2441	3	-1	24	-17	-1
NC(=O)c1cc(-c2ccccc2)sc1NC(=O)Cc1ccc(S(=O)(=O)N2CCOCC2)s1	3245	4	2	-5	-17	19*
Cc1ccc(C(=O)NCc2ccccn2)c(Cl)c1	3688	-3	0	-4	-1	6
CCC(C)C(=O)Nc1cc(Cl)ccc1C(=O)O (stereo unspecified)	4561	-4	0	4	8	-2
COc1ccccc1CCN=C(N)NS(=O)(=O)c1ccc(F)cc1	4758	-9	-4	-17	-11	5
Nc1c(C(=O)Nc2ccccc2)sc2nc3c(c(-c4ccco4)c12)CCC3	3453	0	6	4	4	-10
SMILES	Bead autofluor	Anthrax LF prot	BoNT A protease	BJeLR viability	BoNT F protease	3CLpro inhibitor
O=C(c1ccccc1OCc1ccccc1Br)N1CCN(c2ncccn2)CC1	16398*	-1	-1	5	-5	-3
Cn1c(=O)c(NCCc2ccccc2)c2c3c(cccc31)C(=O)c1ccccc1-2	9014	47*	47*	0	41*	-93
C[C@@H]1COC(=O)[C@@H](CC(=O)OC(C)(C)C)C/C=C\C[C@H](CC(=O)NCCO)C(=O)N1	4451	-4	-1	/	-10	/
Cc1ccc(N(C(=O)CCl)C(C(=O)NC2CCCCC2)c2cccnc2)cc1C (stereo unspecified)	/	/	/	101*	/	9
COc1ccc(-n2c(C)cc(C)c(C(C)=O)c2=S)cc1	10943	2	0	-5	-3	0
O=C1CNC(=S)N1C1CCCCCC1	5811	-2	-1	-7	1	5
Cc1cccc(C)c1NC(=O)N1CCC(c2nc3ccccc3o2)CC1	23165*	1	?	1	0	1
Cc1ccc(C)c(NC(=O)c2ccccn2)c1	20724*	0	?	10	0	2
Cc1cc(C)n(-c2cc(N3CCOCC3)ncn2)n1	6135	-2	-1	-7	-4	-12
CCn1c(=O)c2ccccc2n2c(SCC(=O)NCc3cccs3)nnc12	23072*	-1	-2	-5	-4	-5
CCS(=O)(=O)Nc1ccc(C2=NN(C(=O)c3ccco3)C(c3cccc(F)c3)C2)cc1 (stereo unspecified)	2506	0	0	-8	-5	2
CCNc1ccc(Br)cc(C(=O)/C=C/c2c(Cl)cccc2Cl)c1=O	6714	29	59*	-3	16	7
C/C=C/C(=O)OCC(=O)Nc1c(Cl)cccc1Cl	16870*	-1	-2	3	-3	-2
CCCn1c(SCC(=O)NNC(=O)c2ccc(C)cc2)nnc1C(C)C	3518	3	-4	3	-23	-10
Cc1cc(C)c[n+](C(C)C(=O)c2ccc(Cl)cc2)c1 (stereo unspecified)	/	/	/	4	/	1
COc1cccc(C(O)c2ncc(-c3ccc(C(F)(F)F)cc3)[nH]2)c1 (stereo unspecified)	3486	2	0	/	-2	/
O=C(NCc1ccccn1)c1cccc([N+](=O)[O-])c1	24684*	2	-2	0	-3	-2
CCOc1ccc(N=Cc2c(O)n(C(C)(C)C)c(=O)[nH]c2=O)cc1	23346*	-2	0	-2	-3	2
Cc1ccc(NC(C)c2cc(Cl)ccc2O)cc1 (stereo unspecified)	21916*	-4	?	1	-1	2
CN(Cc1ccc(C(C)(C)C)cc1)C(=O)C1CSC2(C)CCC(=O)N12 (stereo unspecified)	5629	3	0	/	-1	/
COC(=O)COc1ccc(S(=O)(=O)NCCC2=CCCCC2)cc1	5915	-5	0	-3	-1	1

Source: PubChem BioAssay
